Holding throughout (assay): log2 ratio of Biotin-Ahx-Ub-VS probe labelling (fragment/DMSO); higher = less target engagement (more negative = stronger competition), active = hit call of the paper (q ≤ 0.05, log2 ratio ≤ -1)
Common to all, as to details: compound concentration: 200 uM; treatment time: 3 h

Experiment [1] addresses T1, ALG13 (UniProt Q9NP73).
T1 sequence (whole entry): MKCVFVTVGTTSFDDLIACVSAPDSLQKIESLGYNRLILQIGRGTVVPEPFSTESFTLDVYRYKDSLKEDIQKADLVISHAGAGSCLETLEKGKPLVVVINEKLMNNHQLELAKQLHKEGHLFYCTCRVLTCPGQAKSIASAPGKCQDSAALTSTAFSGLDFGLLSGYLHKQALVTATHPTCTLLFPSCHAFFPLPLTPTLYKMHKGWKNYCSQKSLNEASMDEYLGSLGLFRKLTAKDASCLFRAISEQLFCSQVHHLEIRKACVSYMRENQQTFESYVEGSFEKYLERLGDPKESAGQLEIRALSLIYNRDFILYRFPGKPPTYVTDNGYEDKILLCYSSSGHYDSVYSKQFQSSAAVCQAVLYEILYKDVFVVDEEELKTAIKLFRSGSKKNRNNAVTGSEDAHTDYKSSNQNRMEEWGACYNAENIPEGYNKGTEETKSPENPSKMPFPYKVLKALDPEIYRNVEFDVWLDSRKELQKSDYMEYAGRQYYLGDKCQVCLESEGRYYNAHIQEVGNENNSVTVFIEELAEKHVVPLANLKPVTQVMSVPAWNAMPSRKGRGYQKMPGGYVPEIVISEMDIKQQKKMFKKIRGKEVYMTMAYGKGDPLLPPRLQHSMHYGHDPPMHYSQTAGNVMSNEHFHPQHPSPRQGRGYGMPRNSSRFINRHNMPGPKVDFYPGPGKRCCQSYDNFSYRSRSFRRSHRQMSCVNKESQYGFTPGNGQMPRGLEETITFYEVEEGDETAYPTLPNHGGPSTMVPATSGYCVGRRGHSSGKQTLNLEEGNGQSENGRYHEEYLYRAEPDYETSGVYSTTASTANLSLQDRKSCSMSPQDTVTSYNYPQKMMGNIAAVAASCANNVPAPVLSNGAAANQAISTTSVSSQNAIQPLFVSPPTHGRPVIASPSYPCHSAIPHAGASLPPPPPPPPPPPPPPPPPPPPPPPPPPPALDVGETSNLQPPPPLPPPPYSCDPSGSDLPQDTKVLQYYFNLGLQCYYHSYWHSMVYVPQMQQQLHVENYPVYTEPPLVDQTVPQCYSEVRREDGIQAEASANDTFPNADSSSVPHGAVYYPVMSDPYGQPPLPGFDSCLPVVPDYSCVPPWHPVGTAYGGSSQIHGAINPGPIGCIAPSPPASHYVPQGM
The method in brief:
(§1)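 Fragment (200 µM) or vehicle was incubated for 3 h with triplicate HEK293T lysate samples of 495 µg, which were then treated with Biotin-Ahx-Ub-VS at 0.5 µM final for 1 h. Labelled DUBs were enriched on NeutrAvidin, digested with LysC and trypsin, and analysed by diaPASEF LC-MS/MS. Values are average log2 fragment/vehicle ratios from an unpaired t-test on global-median-normalised Spectronaut label-free quantities, using proteins with ≥2 unique peptides.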

Experiment [2] addresses ATXN3 (UniProt P54252). The method in brief:
as §1

The target in experiment [3] is T2, BAP1 (UniProt Q92560).
T2 sequence (whole entry): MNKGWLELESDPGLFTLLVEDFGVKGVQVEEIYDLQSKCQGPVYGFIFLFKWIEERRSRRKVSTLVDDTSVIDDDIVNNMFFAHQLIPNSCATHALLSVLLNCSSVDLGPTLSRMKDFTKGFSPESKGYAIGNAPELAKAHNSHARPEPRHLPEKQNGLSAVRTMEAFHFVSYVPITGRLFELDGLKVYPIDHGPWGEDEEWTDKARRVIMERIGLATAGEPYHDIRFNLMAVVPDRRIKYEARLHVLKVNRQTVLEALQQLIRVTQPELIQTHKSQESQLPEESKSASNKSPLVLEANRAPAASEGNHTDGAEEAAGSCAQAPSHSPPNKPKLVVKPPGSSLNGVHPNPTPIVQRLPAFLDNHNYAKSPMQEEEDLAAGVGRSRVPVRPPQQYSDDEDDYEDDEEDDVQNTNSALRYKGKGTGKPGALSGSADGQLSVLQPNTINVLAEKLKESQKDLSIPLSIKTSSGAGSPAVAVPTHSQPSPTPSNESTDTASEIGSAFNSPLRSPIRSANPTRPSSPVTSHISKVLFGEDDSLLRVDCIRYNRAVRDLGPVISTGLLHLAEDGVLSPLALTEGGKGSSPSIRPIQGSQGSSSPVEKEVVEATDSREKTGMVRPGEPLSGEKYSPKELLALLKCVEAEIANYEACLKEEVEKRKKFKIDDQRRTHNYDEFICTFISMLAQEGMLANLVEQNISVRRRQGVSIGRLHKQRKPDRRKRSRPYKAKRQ
The method in brief:
as §1

Experiment [4] addresses EIF3F (UniProt O00303). The method in brief: as §1
Experiment [5] concerns the target EIF3H (UniProt O15372). The method in brief: as §1
Experiment [6] deals with T3, FAM105A (UniProt Q9NUU6).
T3 sequence (whole entry): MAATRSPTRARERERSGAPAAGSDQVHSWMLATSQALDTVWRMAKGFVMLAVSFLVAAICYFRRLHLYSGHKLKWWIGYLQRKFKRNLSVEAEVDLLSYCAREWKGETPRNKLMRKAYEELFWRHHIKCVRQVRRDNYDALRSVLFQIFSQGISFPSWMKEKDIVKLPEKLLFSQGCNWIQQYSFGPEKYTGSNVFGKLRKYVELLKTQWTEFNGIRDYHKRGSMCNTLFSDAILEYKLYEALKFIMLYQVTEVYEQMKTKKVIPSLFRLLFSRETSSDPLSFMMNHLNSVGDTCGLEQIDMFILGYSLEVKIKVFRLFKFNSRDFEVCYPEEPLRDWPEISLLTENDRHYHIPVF
The gist of the method:
as §1

Experiment [7] concerns the target OTUB1 (UniProt Q96FW1). The gist of the method: as §1
Experiment [8] has as its target T4, OTUD4 (UniProt Q01804).
T4 sequence (whole entry): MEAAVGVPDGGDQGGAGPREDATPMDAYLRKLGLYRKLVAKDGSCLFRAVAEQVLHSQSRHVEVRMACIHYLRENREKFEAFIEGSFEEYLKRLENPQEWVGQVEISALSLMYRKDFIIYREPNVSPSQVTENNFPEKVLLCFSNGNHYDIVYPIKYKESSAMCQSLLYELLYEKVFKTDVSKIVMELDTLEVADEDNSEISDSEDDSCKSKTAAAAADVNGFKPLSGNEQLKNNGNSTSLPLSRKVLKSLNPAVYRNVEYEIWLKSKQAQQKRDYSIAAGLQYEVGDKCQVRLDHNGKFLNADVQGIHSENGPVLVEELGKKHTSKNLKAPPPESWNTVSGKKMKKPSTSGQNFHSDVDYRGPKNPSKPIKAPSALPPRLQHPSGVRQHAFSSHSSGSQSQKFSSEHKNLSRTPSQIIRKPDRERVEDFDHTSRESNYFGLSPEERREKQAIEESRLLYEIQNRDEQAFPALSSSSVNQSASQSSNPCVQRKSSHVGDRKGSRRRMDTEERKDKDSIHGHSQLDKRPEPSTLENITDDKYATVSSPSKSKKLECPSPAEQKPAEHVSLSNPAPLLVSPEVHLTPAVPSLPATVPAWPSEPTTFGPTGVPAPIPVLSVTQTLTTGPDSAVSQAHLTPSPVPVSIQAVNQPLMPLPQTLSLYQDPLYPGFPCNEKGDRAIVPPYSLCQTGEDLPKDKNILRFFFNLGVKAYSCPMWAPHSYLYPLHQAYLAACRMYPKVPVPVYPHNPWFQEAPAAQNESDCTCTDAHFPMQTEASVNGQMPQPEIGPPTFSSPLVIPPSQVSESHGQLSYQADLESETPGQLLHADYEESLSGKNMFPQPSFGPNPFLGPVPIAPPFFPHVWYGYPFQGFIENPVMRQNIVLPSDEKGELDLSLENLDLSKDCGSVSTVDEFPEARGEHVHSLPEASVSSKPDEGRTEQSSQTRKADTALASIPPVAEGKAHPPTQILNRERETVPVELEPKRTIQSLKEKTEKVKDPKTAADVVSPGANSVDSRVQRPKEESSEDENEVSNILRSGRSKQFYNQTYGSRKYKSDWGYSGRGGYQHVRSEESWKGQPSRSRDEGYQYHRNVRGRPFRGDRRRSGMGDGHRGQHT
The gist of the method:
as §1

Experiment [9] addresses T5, OTUD5 (UniProt Q96G74).
T5 sequence (whole entry): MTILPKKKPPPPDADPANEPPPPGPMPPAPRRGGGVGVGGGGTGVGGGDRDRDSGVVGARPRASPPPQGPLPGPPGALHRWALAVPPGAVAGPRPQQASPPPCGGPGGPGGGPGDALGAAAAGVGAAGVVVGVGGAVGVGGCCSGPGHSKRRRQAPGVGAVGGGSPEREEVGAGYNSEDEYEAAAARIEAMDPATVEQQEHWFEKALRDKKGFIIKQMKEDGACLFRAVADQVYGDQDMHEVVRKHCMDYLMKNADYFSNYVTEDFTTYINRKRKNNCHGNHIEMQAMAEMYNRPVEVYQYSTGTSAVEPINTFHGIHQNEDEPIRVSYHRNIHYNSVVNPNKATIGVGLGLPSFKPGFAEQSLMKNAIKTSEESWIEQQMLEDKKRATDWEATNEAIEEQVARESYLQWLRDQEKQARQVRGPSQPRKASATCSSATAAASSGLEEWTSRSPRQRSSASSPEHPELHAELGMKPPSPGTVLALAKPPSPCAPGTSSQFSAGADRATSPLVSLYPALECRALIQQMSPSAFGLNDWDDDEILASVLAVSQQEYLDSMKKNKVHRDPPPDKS
The gist of the method:
as §1

These results are taken from the supplement of paper PMC11732987, “Enantioselective OTUD7B fragment discovery through chemoproteomics screening and high-throughput optimisation” (Communications Chemistry, 2025).

Structures are written as SMILES. Values without a mark were called inactive.

OTUB1, sequence (Q96FW1 whole entry): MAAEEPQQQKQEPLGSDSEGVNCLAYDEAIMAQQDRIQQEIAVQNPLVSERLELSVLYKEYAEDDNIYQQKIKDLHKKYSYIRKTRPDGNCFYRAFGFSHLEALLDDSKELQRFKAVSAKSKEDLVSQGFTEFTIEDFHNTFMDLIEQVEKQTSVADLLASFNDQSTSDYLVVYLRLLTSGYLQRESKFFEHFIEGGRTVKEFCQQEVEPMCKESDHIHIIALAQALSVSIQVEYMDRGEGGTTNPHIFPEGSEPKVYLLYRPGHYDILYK
ATXN3, sequence (P54252 whole entry): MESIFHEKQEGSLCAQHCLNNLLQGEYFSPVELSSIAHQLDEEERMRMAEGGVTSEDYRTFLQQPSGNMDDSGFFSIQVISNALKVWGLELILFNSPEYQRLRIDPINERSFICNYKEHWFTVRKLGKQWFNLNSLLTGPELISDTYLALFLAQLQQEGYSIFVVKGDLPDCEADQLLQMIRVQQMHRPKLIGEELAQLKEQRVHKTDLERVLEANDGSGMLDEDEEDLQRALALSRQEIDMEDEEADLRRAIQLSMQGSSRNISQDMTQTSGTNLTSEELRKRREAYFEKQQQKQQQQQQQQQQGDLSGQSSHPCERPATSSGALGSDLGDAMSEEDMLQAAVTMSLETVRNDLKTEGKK
EIF3F, sequence (O00303 whole entry): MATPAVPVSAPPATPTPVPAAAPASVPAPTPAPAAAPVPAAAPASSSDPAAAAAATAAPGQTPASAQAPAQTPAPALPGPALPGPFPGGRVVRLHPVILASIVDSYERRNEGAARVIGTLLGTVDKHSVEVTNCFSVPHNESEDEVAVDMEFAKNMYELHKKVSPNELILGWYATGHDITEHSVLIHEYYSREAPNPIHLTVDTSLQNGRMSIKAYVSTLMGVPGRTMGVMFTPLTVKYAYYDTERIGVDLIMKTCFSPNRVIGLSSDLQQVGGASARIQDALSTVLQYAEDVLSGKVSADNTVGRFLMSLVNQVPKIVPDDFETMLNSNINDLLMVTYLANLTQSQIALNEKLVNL
EIF3H, sequence (O15372 whole entry): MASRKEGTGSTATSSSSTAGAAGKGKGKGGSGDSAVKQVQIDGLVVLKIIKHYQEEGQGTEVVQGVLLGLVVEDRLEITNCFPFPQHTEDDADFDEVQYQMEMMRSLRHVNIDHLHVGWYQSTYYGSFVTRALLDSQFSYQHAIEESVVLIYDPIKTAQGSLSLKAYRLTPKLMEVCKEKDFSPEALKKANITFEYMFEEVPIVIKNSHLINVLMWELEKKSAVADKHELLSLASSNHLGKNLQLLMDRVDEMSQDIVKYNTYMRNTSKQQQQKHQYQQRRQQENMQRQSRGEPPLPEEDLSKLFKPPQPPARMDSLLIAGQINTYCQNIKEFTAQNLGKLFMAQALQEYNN

With `O=C(CCl)Nc1cc(Cl)ccc1C(=O)O`, the “log2 ratio of Biotin-Ahx-Ub-VS probe labelling” value (from here on “log2 ratio”) is -0.0259 in experiment [1]; 0.182 in experiment [2]; -0.0627 in experiment [3]; -0.053 in [4]; -0.119 in [5]; -0.0511 in [6]. Besides, the “log2 ratio” value in experiment [7] was 0.108; in experiment [8] it was 0.038; in experiment [9], -0.156.
For `O=C(CCl)NC1CCN(C(=O)C2CCCCC2)CC1`, the “log2 ratio” value was -0.358 in [1]; -0.103 in [2]; -1.71 (active) in experiment [3]; -0.569 in [4]; 0.155 in experiment [5]; -0.0528 in [6]. In addition, the “log2 ratio” value is -0.0801 in [7], 0.0192 in [8] and -0.0926 in experiment [9].
Consider `Cn1cc(CN(Cc2ccc(Cl)cc2)C(=O)CCl)cn1`, for which the “log2 ratio” value in experiment [1] was -0.382; in [2], -0.833; in experiment [3] it was -0.944; in experiment [4] it was -0.0957; in experiment [5] it was 0.132; in [6], -0.189. In addition, the “log2 ratio” value in experiment [7] is -0.095; in experiment [8], 0.0527; in experiment [9], -0.592.
Take `Cc1c(C#N)c(NC(=O)CCl)n(Cc2ccco2)c1C`: the “log2 ratio” value in [1] was 0.126; in [2], -0.609; in experiment [3], -3.61 (active); in experiment [4], -0.174; in experiment [5], -0.447; in experiment [6] it was -0.107. Moreover, the “log2 ratio” value in [7] was 0.0458; in [8], -0.292; in [9], -0.61.
Take `O=C(CCl)Nc1cc(Cl)ccc1-n1cncn1`: the “log2 ratio” value in experiment [1] is 0.0898; in experiment [2], -0.881; in experiment [3], -3 (active); in experiment [4] it was -0.457; in experiment [5] it was 0.376; in experiment [6], 0.14. Further, the “log2 ratio” value was -0.487 in experiment [7], -0.779 in [8] and -1.05 (active) in experiment [9].
For the compound `CC(NC(=O)CCl)c1cccc2ccccc12` (configuration not stated), the “log2 ratio” value in experiment [1] is 0.0911; in experiment [2] it was -0.129; in experiment [3] it was -4.13 (active); in experiment [4], -0.0141; in experiment [5], -0.0531; in [6] it was -0.022. The results for the “log2 ratio” value in experiment [7], in experiment [8] and in [9] were -0.352, -1.01 (active) and -0.234, respectively.
For `Cc1cccn2cc(CCNC(=O)CCl)nc12.Cl`, the “log2 ratio” value in experiment [1] was 0.103; in [2], -0.114; in experiment [3], -0.597; in experiment [4] it was -0.323; in experiment [5] it was 0.00132; in experiment [6] it was 0.112. The entries for the “log2 ratio” value in [7], in experiment [8] and in experiment [9] were -0.0371, 0.123 and 0.0126, respectively.
As to `C[C@@H](NC(=O)CCl)c1cccc(C#N)c1`, the “log2 ratio” value in experiment [1] is 0.118; in experiment [2], -0.463; in [3], -2.8 (active); in experiment [4], -0.345; in experiment [5], 0.144; in experiment [6], 0.148. Also, the figures for the “log2 ratio” value in [7], in [8] and in [9] were -0.229, -0.372 and -0.284, respectively.
